The assay has as its target pT7_6His-AlfaTag-ZIF268 (human, UniProt P18146 335-423). Nature of the assay: PADIT-seq. Particulars: dsDNA, one strand shown.
As to “CTCGAGGATATCAAGATCTGGCCTCGGCGCGTCAGCGGGAACCTCTAGCTAGCCGACTCACTATAGGGATAATCGCCCTGAGCAAAGACC”, the binding signal is 0.0878 ± 0.104 log2FC.

In turn, “CTCGAGGATATCAAGATCTGGCCTCGGCGCGTGGGATGGAACCTCTAGCTAGCCGACTCACTATAGGGATAATCGCCCTGAGCAAAGACC” displayed a binding signal of 2.17 ± 0.107 log2FC.

“CTCGAGGATATCAAGATCTGGCCTCGGCGCGTGGCGCGGAACCTCTAGCTAGCCGACTCACTATAGGGATAATCGCCCTGAGCAAAGACC”: the binding signal was determined as 0.0413 ± 0.108 log2FC.

“CTCGAGGATATCAAGATCTGGCCTCGGCGCGTGGGGGGGAACCTCTAGCTAGCCGACTCACTATAGGGATAATCGCCCTGAGCAAAGACC” yielded a binding signal of 1.28 ± 0.104 log2FC.

As to “CTCGAGGATATCAAGATCTGGCCTCGGCCGCCCGCGCGGAACCTCTAGCTAGCCGACTCACTATAGGGATAATCGCCCTGAGCAAAGACC”, the binding signal was 0.122 ± 0.126 log2FC.

As to “CTCGAGGATATCAAGATCTGGCCTCGGCACATGGGCGGGAACCTCTAGCTAGCCGACTCACTATAGGGATAATCGCCCTGAGCAAAGACC”, the binding signal was found to be 0.18 ± 0.0881 log2FC.

As to “CTCGAGGATATCAAGATCTGGCCTCGGCCGCCCACGAGGAACCTCTAGCTAGCCGACTCACTATAGGGATAATCGCCCTGAGCAAAGACC”, the binding signal is 0.778 ± 0.094 log2FC.

On to “CTCGAGGATATCAAGATCTGGCCTCGGCGCGTGGCAAGGAACCTCTAGCTAGCCGACTCACTATAGGGATAATCGCCCTGAGCAAAGACC”, for which the binding signal is 0.0121 ± 0.1 log2FC.

For the sequence “CTCGAGGATATCAAGATCTGGCCTCGGCCGCCAACGCGGAACCTCTAGCTAGCCGACTCACTATAGGGATAATCGCCCTGAGCAAAGACC”, the binding signal worked out at 0.204 ± 0.0826 log2FC.

In turn, “CTCGAGGATATCAAGATCTGGCCTCGGCGCGTGGTTCGGAACCTCTAGCTAGCCGACTCACTATAGGGATAATCGCCCTGAGCAAAGACC” returned a binding signal of 0.121 ± 0.0856 log2FC.

Regarding “CTCGAGGATATCAAGATCTGGCCTCGGCGCGCCACGCGGAACCTCTAGCTAGCCGACTCACTATAGGGATAATCGCCCTGAGCAAAGACC”, the binding signal stood at 0.0182 ± 0.0932 log2FC.

“CTCGAGGATATCAAGATCTGGCCTCGGCCGCCCACATGGAACCTCTAGCTAGCCGACTCACTATAGGGATAATCGCCCTGAGCAAAGACC” displayed a binding signal of 1.03 ± 0.0882 log2FC.

In turn, “CTCGAGGATATCAAGATCTGGCCTCGGCGCGCGTGCGGGAACCTCTAGCTAGCCGACTCACTATAGGGATAATCGCCCTGAGCAAAGACC” showed a binding signal of 0.0362 ± 0.119 log2FC.

“CTCGAGGATATCAAGATCTGGCCTCGGCTGCCCACGCGGAACCTCTAGCTAGCCGACTCACTATAGGGATAATCGCCCTGAGCAAAGACC”: the binding signal is 0.958 ± 0.086 log2FC.

Sequence “CTCGAGGATATCAAGATCTGGCCTCGGCGACTGGGCGGGAACCTCTAGCTAGCCGACTCACTATAGGGATAATCGCCCTGAGCAAAGACC” displayed a binding signal of 0.0505 ± 0.0931 log2FC.

The sequence “CTCGAGGATATCAAGATCTGGCCTCGGCGTTTGGGCGGGAACCTCTAGCTAGCCGACTCACTATAGGGATAATCGCCCTGAGCAAAGACC” displayed a binding signal of 0.123 ± 0.0893 log2FC.

“CTCGAGGATATCAAGATCTGGCCTCGGCGCGTGAGCGGGAACCTCTAGCTAGCCGACTCACTATAGGGATAATCGCCCTGAGCAAAGACC” yielded a binding signal of 0.00935 ± 0.101 log2FC.

In turn, “CTCGAGGATATCAAGATCTGGCCTCGGCGCGTGGTCAGGAACCTCTAGCTAGCCGACTCACTATAGGGATAATCGCCCTGAGCAAAGACC” came in with a binding signal of 0.198 ± 0.102 log2FC.

“CTCGAGGATATCAAGATCTGGCCTCGGCGATTGGGCGGGAACCTCTAGCTAGCCGACTCACTATAGGGATAATCGCCCTGAGCAAAGACC” registered a binding signal of 0.0131 ± 0.0888 log2FC.

As for “CTCGAGGATATCAAGATCTGGCCTCGGCCGCCCACGTGGAACCTCTAGCTAGCCGACTCACTATAGGGATAATCGCCCTGAGCAAAGACC”, the binding signal came to 1.68 ± 0.0823 log2FC.

Turning to “CTCGAGGATATCAAGATCTGGCCTCGGCTTCCCACGCGGAACCTCTAGCTAGCCGACTCACTATAGGGATAATCGCCCTGAGCAAAGACC”, the binding signal was found to be 0.363 ± 0.0983 log2FC.

With “CTCGAGGATATCAAGATCTGGCCTCGGCGCGCGGGCGGGAACCTCTAGCTAGCCGACTCACTATAGGGATAATCGCCCTGAGCAAAGACC”, the binding signal stood at 1.18 ± 0.1 log2FC.

The sequence “CTCGAGGATATCAAGATCTGGCCTCGGCGGTTGGGCGGGAACCTCTAGCTAGCCGACTCACTATAGGGATAATCGCCCTGAGCAAAGACC” came in with a binding signal of 0.0831 ± 0.0849 log2FC.

Consider “CTCGAGGATATCAAGATCTGGCCTCGGCGCGAGCGCGGGAACCTCTAGCTAGCCGACTCACTATAGGGATAATCGCCCTGAGCAAAGACC”, for which the binding signal is 0.0892 ± 0.102 log2FC.

On to “CTCGAGGATATCAAGATCTGGCCTCGGCGGGTGGGCGGGAACCTCTAGCTAGCCGACTCACTATAGGGATAATCGCCCTGAGCAAAGACC”, for which the binding signal was determined as 1.66 ± 0.0839 log2FC.

Sequence “CTCGAGGATATCAAGATCTGGCCTCGGCCAGTGGGCGGGAACCTCTAGCTAGCCGACTCACTATAGGGATAATCGCCCTGAGCAAAGACC” came in with a binding signal of 1.87 ± 0.0948 log2FC.

In the case of “CTCGAGGATATCAAGATCTGGCCTCGGCCGCCCTCGCGGAACCTCTAGCTAGCCGACTCACTATAGGGATAATCGCCCTGAGCAAAGACC”, the binding signal worked out at 0.0695 ± 0.102 log2FC.

On to “CTCGAGGATATCAAGATCTGGCCTCGGCGCGTGGGAAGGAACCTCTAGCTAGCCGACTCACTATAGGGATAATCGCCCTGAGCAAAGACC”, for which the binding signal came to 2.03 ± 0.0894 log2FC.

“CTCGAGGATATCAAGATCTGGCCTCGGCGCGTCGGCGGGAACCTCTAGCTAGCCGACTCACTATAGGGATAATCGCCCTGAGCAAAGACC”: the binding signal was found to be 0.627 ± 0.116 log2FC.

In turn, “CTCGAGGATATCAAGATCTGGCCTCGGCGTCCCACGCGGAACCTCTAGCTAGCCGACTCACTATAGGGATAATCGCCCTGAGCAAAGACC” yielded a binding signal of 0.365 ± 0.0872 log2FC.

For the sequence “CTCGAGGATATCAAGATCTGGCCTCGGCGCGAGGGCGGGAACCTCTAGCTAGCCGACTCACTATAGGGATAATCGCCCTGAGCAAAGACC”, the binding signal turned out to be 0.751 ± 0.109 log2FC.

With “CTCGAGGATATCAAGATCTGGCCTCGGCGCGCTGGCGGGAACCTCTAGCTAGCCGACTCACTATAGGGATAATCGCCCTGAGCAAAGACC”, the binding signal turned out to be 0.0489 ± 0.154 log2FC.

For “CTCGAGGATATCAAGATCTGGCCTCGGCATGTGGGCGGGAACCTCTAGCTAGCCGACTCACTATAGGGATAATCGCCCTGAGCAAAGACC”, the binding signal worked out at 2.94 ± 0.0778 log2FC.

“CTCGAGGATATCAAGATCTGGCCTCGGCCGCCTCCGCGGAACCTCTAGCTAGCCGACTCACTATAGGGATAATCGCCCTGAGCAAAGACC”: the binding signal was determined as 0.383 ± 0.0978 log2FC.

For “CTCGAGGATATCAAGATCTGGCCTCGGCCGCCCACCCGGAACCTCTAGCTAGCCGACTCACTATAGGGATAATCGCCCTGAGCAAAGACC”, the binding signal came out at 0.112 ± 0.113 log2FC.

“CTCGAGGATATCAAGATCTGGCCTCGGCGCGTGGTCGGGAACCTCTAGCTAGCCGACTCACTATAGGGATAATCGCCCTGAGCAAAGACC” displayed a binding signal of 0.471 ± 0.1 log2FC.

On to “CTCGAGGATATCAAGATCTGGCCTCGGCGCGTGGCGGGGAACCTCTAGCTAGCCGACTCACTATAGGGATAATCGCCCTGAGCAAAGACC”, for which the binding signal was 0.049 ± 0.11 log2FC.

In turn, “CTCGAGGATATCAAGATCTGGCCTCGGCAGACCACGCGGAACCTCTAGCTAGCCGACTCACTATAGGGATAATCGCCCTGAGCAAAGACC” displayed a binding signal of 0.0219 ± 0.102 log2FC.

Consider “CTCGAGGATATCAAGATCTGGCCTCGGCAGGTGGGCGGGAACCTCTAGCTAGCCGACTCACTATAGGGATAATCGCCCTGAGCAAAGACC”, for which the binding signal is 2.15 ± 0.0839 log2FC.

(Values after paper doi:10.1101/2024.03.05.583629.)
